# Measurements reported in ChEMBL document CHEMBL1961873, “Compounds: GSK PKIS; Assays: Nanosyn kinase panel” (2012).
# Experiments:
# [1] = molecular target: Protein kinase C gamma type (Homo sapiens) (UniProt P05129); conditions: at 1 µM;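 note: each value is an averaged percent inhibition of the enzyme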
# [2] = molecular target: T1, Protein kinase C iota type (Homo sapiens) (UniProt P41743); conditions: at 0.1 µM
# T1 sequence (whole entry): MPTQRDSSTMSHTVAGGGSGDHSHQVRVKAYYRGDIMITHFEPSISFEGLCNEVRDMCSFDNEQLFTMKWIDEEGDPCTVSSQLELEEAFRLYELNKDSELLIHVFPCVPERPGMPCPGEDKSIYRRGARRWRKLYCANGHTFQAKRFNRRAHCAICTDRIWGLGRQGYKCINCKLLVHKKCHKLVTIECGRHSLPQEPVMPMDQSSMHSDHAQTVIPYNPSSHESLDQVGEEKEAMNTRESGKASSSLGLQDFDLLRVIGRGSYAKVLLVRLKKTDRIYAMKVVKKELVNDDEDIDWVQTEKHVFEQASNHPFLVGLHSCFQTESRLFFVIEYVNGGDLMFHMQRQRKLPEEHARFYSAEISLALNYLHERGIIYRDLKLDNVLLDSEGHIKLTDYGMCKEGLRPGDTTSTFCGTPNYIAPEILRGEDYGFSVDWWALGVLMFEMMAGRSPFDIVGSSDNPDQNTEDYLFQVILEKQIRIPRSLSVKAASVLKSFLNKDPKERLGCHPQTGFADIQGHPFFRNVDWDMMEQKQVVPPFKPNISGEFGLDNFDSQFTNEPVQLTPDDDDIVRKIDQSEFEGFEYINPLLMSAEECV
# [3] = molecular target: T1, Protein kinase C iota type (Homo sapiens); conditions: at 1 µM
# [4] = molecular target: Protein kinase C theta type (Homo sapiens) (UniProt Q04759); conditions: at 0.1 µM
# [5] = molecular target: Protein kinase C theta type (Homo sapiens) (UniProt Q04759); conditions: at 1 µM
# [6] = molecular target: Protein kinase C beta type (Homo sapiens) (UniProt P05771); conditions: at 0.1 µM
# [7] = molecular target: Protein kinase C beta type (Homo sapiens) (UniProt P05771); conditions: at 1 µM
# [8] = molecular target: T2, Serine/threonine-protein kinase D1 (Homo sapiens) (UniProt Q15139); conditions: at 0.1 µM
# T2 sequence (whole entry): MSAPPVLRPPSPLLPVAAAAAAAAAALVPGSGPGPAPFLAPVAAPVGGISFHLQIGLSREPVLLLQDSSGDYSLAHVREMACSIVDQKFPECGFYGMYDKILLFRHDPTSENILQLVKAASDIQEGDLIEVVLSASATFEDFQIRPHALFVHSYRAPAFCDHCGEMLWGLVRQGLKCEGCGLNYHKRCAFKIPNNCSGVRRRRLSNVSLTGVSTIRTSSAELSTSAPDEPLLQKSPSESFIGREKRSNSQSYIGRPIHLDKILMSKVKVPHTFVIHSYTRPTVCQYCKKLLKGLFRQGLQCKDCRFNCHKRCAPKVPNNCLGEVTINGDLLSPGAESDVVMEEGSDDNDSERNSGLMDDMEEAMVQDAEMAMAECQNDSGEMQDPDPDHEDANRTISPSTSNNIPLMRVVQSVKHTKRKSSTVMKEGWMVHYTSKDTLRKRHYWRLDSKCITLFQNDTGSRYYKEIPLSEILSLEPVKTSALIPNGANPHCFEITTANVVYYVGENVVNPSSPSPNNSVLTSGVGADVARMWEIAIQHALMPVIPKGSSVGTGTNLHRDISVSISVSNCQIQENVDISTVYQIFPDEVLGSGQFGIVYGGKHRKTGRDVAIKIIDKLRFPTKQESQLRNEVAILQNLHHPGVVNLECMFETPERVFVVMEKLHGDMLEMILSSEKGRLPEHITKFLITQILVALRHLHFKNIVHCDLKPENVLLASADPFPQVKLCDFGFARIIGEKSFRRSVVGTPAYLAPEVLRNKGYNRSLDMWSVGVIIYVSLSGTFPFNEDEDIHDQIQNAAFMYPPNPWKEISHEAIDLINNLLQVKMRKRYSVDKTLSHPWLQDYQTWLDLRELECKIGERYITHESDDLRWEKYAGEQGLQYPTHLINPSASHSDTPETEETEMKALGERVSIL
# [9] = molecular target: T2, Serine/threonine-protein kinase D1 (Homo sapiens); conditions: at 1 µM
# [10] = molecular target: T3, Serine/threonine-protein kinase D2 (Homo sapiens) (UniProt Q9BZL6); conditions: at 0.1 µM;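 note: reported percent inhibition values are means, part of the GSK PKIS kinase panel screen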
# T3 sequence (whole entry): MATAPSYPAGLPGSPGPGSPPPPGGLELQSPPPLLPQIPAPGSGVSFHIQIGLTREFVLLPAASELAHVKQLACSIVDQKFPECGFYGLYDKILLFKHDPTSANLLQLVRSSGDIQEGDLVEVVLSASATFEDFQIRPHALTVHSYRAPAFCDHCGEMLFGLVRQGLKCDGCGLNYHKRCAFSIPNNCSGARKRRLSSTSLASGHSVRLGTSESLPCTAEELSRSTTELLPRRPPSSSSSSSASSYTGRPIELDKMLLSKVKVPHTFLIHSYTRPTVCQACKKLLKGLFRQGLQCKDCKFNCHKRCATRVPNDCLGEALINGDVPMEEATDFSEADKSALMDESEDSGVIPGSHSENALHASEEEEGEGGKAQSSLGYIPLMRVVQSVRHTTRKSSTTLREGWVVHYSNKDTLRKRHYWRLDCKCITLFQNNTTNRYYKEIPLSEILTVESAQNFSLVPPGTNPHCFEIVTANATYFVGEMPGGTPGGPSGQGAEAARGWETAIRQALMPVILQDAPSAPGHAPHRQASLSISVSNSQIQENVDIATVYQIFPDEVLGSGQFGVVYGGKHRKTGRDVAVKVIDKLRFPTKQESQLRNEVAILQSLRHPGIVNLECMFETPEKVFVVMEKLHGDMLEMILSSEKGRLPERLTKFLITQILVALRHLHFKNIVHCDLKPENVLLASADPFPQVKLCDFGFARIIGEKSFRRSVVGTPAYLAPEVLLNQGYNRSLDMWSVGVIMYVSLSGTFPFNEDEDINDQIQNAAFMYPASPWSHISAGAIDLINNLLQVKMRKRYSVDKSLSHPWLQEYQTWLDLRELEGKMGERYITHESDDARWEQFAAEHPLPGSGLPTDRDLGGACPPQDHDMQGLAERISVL
# Chain of Protein kinase C beta type (Homo sapiens) (P05771 2-671 limits assumed): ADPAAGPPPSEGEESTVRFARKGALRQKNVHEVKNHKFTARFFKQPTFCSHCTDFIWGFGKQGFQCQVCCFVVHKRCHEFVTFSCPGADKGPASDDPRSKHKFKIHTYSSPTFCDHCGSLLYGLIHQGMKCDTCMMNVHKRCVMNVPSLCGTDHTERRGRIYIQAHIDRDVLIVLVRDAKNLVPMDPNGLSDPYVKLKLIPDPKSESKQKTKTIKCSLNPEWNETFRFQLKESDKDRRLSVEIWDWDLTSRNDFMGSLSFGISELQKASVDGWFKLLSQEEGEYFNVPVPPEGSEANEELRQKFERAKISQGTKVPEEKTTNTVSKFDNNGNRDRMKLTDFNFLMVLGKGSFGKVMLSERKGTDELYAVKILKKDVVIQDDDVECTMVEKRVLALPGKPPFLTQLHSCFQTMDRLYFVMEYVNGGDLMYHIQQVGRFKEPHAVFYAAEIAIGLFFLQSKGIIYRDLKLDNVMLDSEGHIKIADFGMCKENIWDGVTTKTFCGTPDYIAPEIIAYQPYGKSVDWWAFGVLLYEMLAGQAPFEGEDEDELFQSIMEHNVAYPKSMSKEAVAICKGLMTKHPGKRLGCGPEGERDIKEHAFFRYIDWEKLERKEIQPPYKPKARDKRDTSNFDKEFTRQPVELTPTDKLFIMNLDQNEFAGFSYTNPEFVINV
# Chain of Protein kinase C theta type (Homo sapiens) (Q04759 whole entry, looked up): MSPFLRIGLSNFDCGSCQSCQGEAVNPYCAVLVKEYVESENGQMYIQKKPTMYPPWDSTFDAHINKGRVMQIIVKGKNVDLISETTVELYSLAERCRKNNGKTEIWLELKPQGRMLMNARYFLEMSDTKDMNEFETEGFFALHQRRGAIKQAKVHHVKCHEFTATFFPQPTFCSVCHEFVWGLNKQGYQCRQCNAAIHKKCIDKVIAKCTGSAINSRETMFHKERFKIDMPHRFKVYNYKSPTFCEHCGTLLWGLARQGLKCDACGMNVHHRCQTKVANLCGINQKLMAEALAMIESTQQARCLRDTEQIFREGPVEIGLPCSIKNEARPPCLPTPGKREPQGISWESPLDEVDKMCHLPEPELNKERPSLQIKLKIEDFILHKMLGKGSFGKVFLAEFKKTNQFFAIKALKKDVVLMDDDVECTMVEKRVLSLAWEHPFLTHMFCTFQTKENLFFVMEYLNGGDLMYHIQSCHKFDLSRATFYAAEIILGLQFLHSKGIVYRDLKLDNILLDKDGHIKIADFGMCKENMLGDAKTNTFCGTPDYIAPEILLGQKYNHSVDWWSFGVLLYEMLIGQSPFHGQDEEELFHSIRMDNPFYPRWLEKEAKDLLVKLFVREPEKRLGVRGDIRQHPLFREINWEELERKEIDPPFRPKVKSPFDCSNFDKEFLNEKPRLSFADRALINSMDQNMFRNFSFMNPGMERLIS
smiles,measurement,setting,value
N#Cc1ccc(Oc2nccc(-c3c(-c4ccc(F)cc4)ncn3C3CCNCC3)n2)cc1,inhibition,[1],4.11%
same,inhibition,[2],2.09%
same,inhibition,[3],2.63%
same,inhibition,[4],2.28%
same,inhibition,[5],3.89%
same,inhibition,[6],0.99%
same,inhibition,[7],3.08%
same,inhibition,[8],5.51%
same,inhibition,[9],8.1%
same,inhibition,[10],4.63%
CCc1nccc2c1nc(-c1nonc1N)n2CC,inhibition,[1],-2.73%
same,inhibition,[2],-0.45%
same,inhibition,[3],1.45%
same,inhibition,[4],-0.41%
same,inhibition,[5],0.94%
same,inhibition,[6],0.5%
same,inhibition,[7],1.81%
same,inhibition,[8],1.12%
same,inhibition,[9],2.3%
same,inhibition,[10],1.51%
O=C(Nc1ccc(Oc2ccc3[nH]c(NC(=O)c4ccccc4)nc3c2)cc1)Nc1cc(C(F)(F)F)ccc1F,inhibition,[1],3.66%
same,inhibition,[2],1.82%
same,inhibition,[3],0.93%
same,inhibition,[4],1.79%
same,inhibition,[5],2.18%
same,inhibition,[6],1.51%
same,inhibition,[7],4.95%
same,inhibition,[8],2.05%
same,inhibition,[9],3.41%
same,inhibition,[10],3.12%
O=C1NC(=O)C(c2cccc(Cl)c2)=C1Nc1ccc(Cl)c(C(=O)O)c1,inhibition,[1],4.28%
same,inhibition,[2],0.11%
same,inhibition,[3],0.87%
same,inhibition,[4],1.72%
same,inhibition,[5],3.51%
same,inhibition,[6],1%
same,inhibition,[7],1.2%
same,inhibition,[8],2.5%
same,inhibition,[9],3.42%
same,inhibition,[10],3.1%
COc1ccc(C2=C(N3CCc4ccccc43)C(=O)NC2=O)cc1,inhibition,[1],3.73%
same,inhibition,[2],2.04%
same,inhibition,[3],2.17%
same,inhibition,[4],2.55%
same,inhibition,[5],5.71%
same,inhibition,[6],1.22%
same,inhibition,[7],3.96%
same,inhibition,[8],4.69%
same,inhibition,[9],9.24%
same,inhibition,[10],5.06%
O=C(Nc1n[nH]c2cc(-c3cc(F)ccc3F)ccc12)C1CC1,inhibition,[1],1.94%
same,inhibition,[2],-0.39%
same,inhibition,[3],2.69%
same,inhibition,[4],1.32%
same,inhibition,[5],1.51%
same,inhibition,[6],1.71%
same,inhibition,[7],4.18%
same,inhibition,[8],2.95%
same,inhibition,[9],3.73%
same,inhibition,[10],3.73%
NC(=O)c1cc(-c2ccc(F)cc2)cc(-c2ccncc2)c1N,inhibition,[1],5.15%
same,inhibition,[2],0.73%
same,inhibition,[3],0.87%
same,inhibition,[4],1.84%
same,inhibition,[5],3.65%
same,inhibition,[6],1.46%
same,inhibition,[7],1.35%
same,inhibition,[8],4.65%
same,inhibition,[9],3.31%
same,inhibition,[10],3.51%
COc1ccc(-c2ccc3c(NC(=O)C4CC4)n[nH]c3n2)cc1,inhibition,[1],2.95%
same,inhibition,[2],0.3%
same,inhibition,[3],-0.23%
same,inhibition,[4],1.39%
same,inhibition,[5],2.97%
same,inhibition,[6],0.8%
same,inhibition,[7],0.48%
same,inhibition,[8],2.32%
same,inhibition,[9],1.39%
same,inhibition,[10],1.92%
O=C(Nc1n[nH]c2nc(-c3ccc(O)cc3)c(Br)cc12)C1CC1,inhibition,[1],48.1%
same,inhibition,[2],5.33%
same,inhibition,[3],19.2%
same,inhibition,[4],7.68%
same,inhibition,[5],33.2%
same,inhibition,[6],19%
same,inhibition,[7],57.6%
same,inhibition,[8],4.47%
same,inhibition,[9],7.7%
same,inhibition,[10],6.19%
COc1cc2ncn(-c3cc(OCc4cccs4)c(C(N)=O)s3)c2cc1OC,inhibition,[1],6.19%
same,inhibition,[2],2.66%
same,inhibition,[3],0.01%
same,inhibition,[4],1.98%
same,inhibition,[5],6.01%
same,inhibition,[6],2.61%
same,inhibition,[7],4.99%
same,inhibition,[8],-0.16%
same,inhibition,[9],-1.53%
same,inhibition,[10],-1.61%
COc1cccc(-n2cnc3c(N/N=C/c4ccncc4)ncnc32)c1,inhibition,[1],3.14%
same,inhibition,[2],0.58%
same,inhibition,[3],-0.97%
same,inhibition,[4],0.62%
same,inhibition,[5],4.42%
same,inhibition,[6],2.34%
same,inhibition,[7],2.1%
same,inhibition,[8],-2.1%
same,inhibition,[9],-5.45%
same,inhibition,[10],-4.34%
COC(=O)Nc1nc2ccc(Sc3ccc(NC(=O)Nc4cc(C(F)(F)F)ccc4F)cc3)cc2[nH]1,inhibition,[1],4.57%
same,inhibition,[2],-0.54%
same,inhibition,[3],0.22%
same,inhibition,[4],0.15%
same,inhibition,[5],0.22%
same,inhibition,[6],0.31%
same,inhibition,[7],0.4%
same,inhibition,[8],0.94%
same,inhibition,[9],0.37%
same,inhibition,[10],-0.22%
NC(=O)c1ccc(Oc2nccc(-c3c(-c4ccc(F)cc4)ncn3C3CCNCC3)n2)cc1,inhibition,[1],2.68%
same,inhibition,[2],2.53%
same,inhibition,[3],1.91%
same,inhibition,[4],3.83%
same,inhibition,[5],3.82%
same,inhibition,[6],1.9%
same,inhibition,[7],5.22%
same,inhibition,[8],4.57%
same,inhibition,[9],6.71%
same,inhibition,[10],4.04%
CN(C)c1ccc2c(c1)/C(=C/Nc1ccc(S(N)(=O)=O)cc1)C(=O)N2,inhibition,[1],2.72%
same,inhibition,[2],2.24%
same,inhibition,[3],1.5%
same,inhibition,[4],1.16%
same,inhibition,[5],0.84%
same,inhibition,[6],1.61%
same,inhibition,[7],1.98%
same,inhibition,[8],2.16%
same,inhibition,[9],7.78%
same,inhibition,[10],1.23%
CN(c1ccc(NC(=O)Nc2c(Cl)cccc2Cl)cc1)c1ccnc(Nc2cccc(CS(C)(=O)=O)c2)n1,inhibition,[1],6.65%
same,inhibition,[2],1.27%
same,inhibition,[3],1.5%
same,inhibition,[4],2.22%
same,inhibition,[5],3.24%
same,inhibition,[6],0.41%
same,inhibition,[7],3.24%
same,inhibition,[8],2.4%
same,inhibition,[9],1.18%
same,inhibition,[10],0.57%
CCS(=O)(=O)c1ccc(OC)c(Nc2ncc(-c3cccc(-c4ccccc4F)c3)o2)c1,inhibition,[1],0.81%
same,inhibition,[2],1.05%
same,inhibition,[3],3.5%
same,inhibition,[4],-0.12%
same,inhibition,[5],2.52%
same,inhibition,[6],-0.13%
same,inhibition,[7],1.06%
same,inhibition,[8],1.19%
same,inhibition,[9],1.23%
same,inhibition,[10],1.33%
O=C(Nc1n[nH]c2nc(-c3ccco3)ccc12)C1CC1,inhibition,[1],3.88%
same,inhibition,[2],1.28%
same,inhibition,[3],-0.15%
same,inhibition,[4],0.24%
same,inhibition,[5],-0.12%
same,inhibition,[6],0.74%
same,inhibition,[7],1.21%
same,inhibition,[8],0.7%
same,inhibition,[9],1.4%
same,inhibition,[10],-0.13%
